Screening results deposited in PubChem by National Center for Advancing Translational Sciences (NCATS).
TRHR agonist – activates the human TRH receptor; P34981; TRHR cells, calcium flux fluo-8, FDSS agonist mode; activation, % at 2 µM; 0.18% of 360,000 active; AID 493084; also: 0% is about no effect
Target sequence (P34981 whole entry, looked up): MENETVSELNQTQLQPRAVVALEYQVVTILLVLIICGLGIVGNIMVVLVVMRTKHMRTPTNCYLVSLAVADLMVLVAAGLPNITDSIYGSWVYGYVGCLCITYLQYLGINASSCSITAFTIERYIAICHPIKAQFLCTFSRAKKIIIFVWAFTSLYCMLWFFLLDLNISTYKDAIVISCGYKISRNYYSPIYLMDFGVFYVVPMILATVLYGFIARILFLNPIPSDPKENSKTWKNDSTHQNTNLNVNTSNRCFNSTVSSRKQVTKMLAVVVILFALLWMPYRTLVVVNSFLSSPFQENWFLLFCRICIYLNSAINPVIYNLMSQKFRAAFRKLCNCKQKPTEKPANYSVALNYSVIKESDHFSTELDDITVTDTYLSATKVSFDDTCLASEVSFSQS
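In this calcium-flux screen, cells bearing human TRHR are dye-loaded with fluo-8, baselined for 10 cycles, then exposed to library compounds; positive kinetic calcium responses during the agonist phase mark hits, with TRH as control.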
D1 agonist – activates the human D1 dopamine receptor; 1% of 360,000 active; activation, % at 2 µM; HEK293 T-REx D1 cells, calcium flux, agonist mode; P21728; AID 504660; also: 0% is about no effect
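Tetracycline-induced HEK293 TREx D1 cells, force-coupled to calcium signalling, were dye-loaded with a no-wash calcium kit. Compound was pin-added after a 10 s baseline. Fluorescence was read kinetically at 1 cycle/s for 180 s, with calcium rises flagged as agonism.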
D1 antag – blocks dopamine activation of the human D1 receptor. HEK293 TREx D1 cells, calcium flux, dopamine EC80; active compounds read low. activity change, negative = inhibition, % at 10 µM. P21728. 3.2% of 360,000 active; in the data active = activity change below about -30%; also: % is scaled to controls: 0 for no effect and ±100 for the full control effect
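HEK293 T-REx cells expressing inducible, force-coupled D1 receptor; no-wash Ca dye, 30–90 min RT. Cmpd → 180 s read at 1 Hz → EC80 DA → 180 s read.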
TRHR PAM – TRH receptor (human) allosteric enhancement; P34981; 0.66% of 360,000 active; enhancement, % at 2 µM; TRHR cells, fluo-8 calcium fluorescence, EC20 TRH enhancement; in the data active = enhancement above about 30%; also: 0% is about no effect
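TRHR-expressing cells loaded with fluo-8 calcium dye were read kinetically (ex 480/em 530) during compound addition, then stimulated with an EC20 of TRH (10 nM final). Enhancement of the Gq-mediated intracellular calcium response was scored.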
D1 PAM – human D1 dopamine receptor positive modulation; P21728; HEK293 TREx D1 cells, calcium flux, dopamine EC20 potentiation; potentiation, % at 10 µM; 0.036% of 360,000 active; in the data active = potentiation above about 30%; also: 0% is about no effect
The depositor's hits bear a star; nt = no result given. The list is not random: actives were taken first. Their share in the collection is about 4.7%. Rule as the data show it, unless noted: active = activation above about 30%; inactive = the rest.

SMILES	TRHR agonist	D1 agonist	D1 antag	TRHR PAM	D1 PAM
COc1ccc(-n2c(-c3ccc(Cl)cc3)cc3c2CC(C)(C)CC3=O)c(OC)c1	0.2	1.8	-14.7	-10.2	-2.0
CNC(=S)N(CCc1c(C)[nH]c2ccc(Cl)cc12)Cc1cccnc1	-0.5	30.6*	-25.0	15.3	-9.8
CCOc1ccc(C(CC(=O)Nc2cc(C)c(Cl)cc2OC)N2Cc3ccccc3C2=O)cc1OC (stereo unspecified)	-0.9	0.6	-4.7	1.4	-0.8
COCC1CCN(Cc2cn(Cc3ccccc3)nc2-c2cc3ccccc3o2)CC1	-2.4	39.2*	-1.1	4.0	-2.5
COc1ccc(NC(=O)C2CC(c3ccccc3O)=NO2)cc1OC (stereo unspecified)	0.2	7.7	13.8	11.0	-1.3
O=C(CNC(=O)c1ccncc1)N/N=C/c1ccccn1	0.4	1.7	17.2	-3.2	-11.2
Cc1cc(/C=C2\SC(=O)NC2=O)c(C)n1-c1ccc(N2CCOCC2)cc1	0.2	11.5	2.4	13.7	-3.5
COc1ccccc1CN(C)CC(=O)Nc1cccc2ccccc12	-0.8	-3.0	7.2	4.7	8.7
COc1cc(OC)c(Nc2c3c(nc4nc(-c5cccs5)nn24)CCCC3)cc1Cl	0.2	10.9	13.6	-1.2	-0.8
COc1ccc(F)cc1CN1CCN(CC(=O)Nc2ccccc2C(=O)NC2CC2)CC1	-0.8	1.2	-36.8*	0.1	-6.8
Cc1ccc(Cl)cc1NC(=O)N1CCc2cc(S(=O)(=O)N3CCC(C)CC3)ccc21	0.0	0.3	4.5	4.3	-1.8
O=C(CN1CCCCCC1)N1c2ccccc2Sc2ccccc21	1.5	5.2	14.5	1.5	-5.2
N#CC(C#N)=C1C=CC=CN1/C(=C\c1ccco1)C(=O)c1ccc(Cl)cc1	-0.3	2.9	-52.3*	-8.7	-10.9
Clc1ccc2c(N/N=C/c3ccc(Br)cc3)ccnc2c1	-0.9	7.6	-43.4*	13.2	-7.3
CC1CC(C)CN(CCCNC(=O)c2csc3c2CCCC3)C1 (stereo unspecified)	0.3	2.9	0.5	36.1*	-6.0
COc1ccc(CCNC(=O)CC(=O)NCCc2ccc(OC)cc2)cc1	-0.4	4.5	-1.4	-2.8	-11.2
CC(=O)c1c(C)nc2ccccc2c1N	0.1	-0.5	8.7	-3.8	3.3
Cc1cccc(C(=O)Nc2cccc(OCc3cc(=O)n4ccccc4n3)c2)c1	-0.2	-1.1	-71.0*	0.2	-6.3
COc1ccc(-c2cc(C(=O)OCC(=O)c3c(N)n(C)c(=O)n(C)c3=O)c3ccccc3n2)cc1	-0.1	0.7	10.3	3.9	-3.9
Cc1cc(Oc2nc3ccccn3c(=O)c2/C=C(\C#N)C(=O)NC2CCS(=O)(=O)C2)ccc1Cl (stereo unspecified)	1.0	-1.0	-30.0*	-4.3	-7.4
Cc1ccc2cn[nH]c2c1NC(N)=S	-0.1	-0.5	-35.5*	2.1	-6.7
CN(C)c1ccc(/C=C2\CCC/C(=C\c3ccccc3)C2=O)cc1	24.2	90.8*	-18.9	-4.8	0.5
C=CCSC1=N/C(=C/c2ccsc2)C(=O)N1c1ccccc1	0.0	7.2	-58.3*	8.6	-13.1
O=S(=O)(Nc1cccc2ccccc12)c1ccc2ccccc2c1	0.1	3.6	-13.8	7.1	-5.5
CCN(CC)c1cccc(OC2=NS(=O)(=O)c3ccccc32)c1	-2.1	4.2	10.2	37.4*	-0.9
SMILES	TRHR agonist	D1 agonist	D1 antag	TRHR PAM	D1 PAM
Cc1ccc2c(CC(=O)NNC(=O)c3ccccc3O)coc2c1	0.2	0.4	-9.8	6.3	0.4
COc1ccccc1CNC(=O)c1cc2c(s1)-c1ccccc1OC2	0.4	4.4	-19.9	14.3	-6.2
CCc1cccc(C)c1NC(=O)C(CC)Sc1nncn2c1cc1occc12 (stereo unspecified)	0.1	1.3	12.9	-5.6	-0.1
COc1ccc2[nH]c(CN3CCN(CC=C(C)C)C(CCO)C3)c(C)c2c1 (stereo unspecified)	0.7	3.5	-10.0	19.9	3.1
CCOc1ccc(-c2nn(-c3ccccc3)cc2C2NC(=O)NC(C)=C2C(=O)OC(C)C)cc1C (stereo unspecified)	2.0	23.5	-36.5*	1.9	5.8
COc1cc(/C=N/N2C(=O)CSC2=S)cc(Br)c1O	20.5	43.5*	-1.8	9.0	2.6
CCOC(=O)N1CCc2c(sc(NCc3sccc3C)c2C(=O)Nc2ccccc2OCC)C1	-0.3	2.5	0.0	25.6	-4.6
O=C(Cn1ncc2c(Cl)cccc21)NCc1cccc(F)c1	-1.1	-0.2	-81.4*	3.7	-4.5
COCCC(=O)N1CCC(Oc2ccc(C(=O)N(C)CCCC3CCCC3)cc2)CC1	-0.9	21.2	-32.6*	8.6	-6.2
CN(Cc1ccccc1)C(=O)c1nc[nH]c1C(=O)N1CCc2ccccc2C1	-0.1	-1.4	nt	-0.6	-0.3
COc1ccc(-n2c(SCc3nc(-c4ccc(C)cc4)no3)nnc2-c2ccccc2)cc1	0.8	4.1	4.0	6.0	-0.2
CCOC(=O)C1(Cc2ccc(OC)cc2)CCN(C(=O)c2cc(C)on2)CC1	-0.1	3.8	-33.4*	-1.8	2.8
COC(=O)Cn1cc(/C=N/NC(=O)c2ccc(C#N)cc2F)c2ccccc21	0.3	5.0	-39.1*	-5.2	1.8
COc1ccc(N2C(S)=C(C#N)C(=O)NC2c2ccc(OC)c(OC)c2)cc1 (stereo unspecified)	0.2	1.3	5.3	30.1*	-3.7
CCOc1ccc(NC(=O)Cn2cc(C(=O)c3ccc(C)c(C)c3)c(=O)c3cc4c(cc32)OCCO4)cc1	1.2	-0.3	2.3	0.1	-0.8
COc1ccc(N2CCN(c3ncnc4c3nnn4Cc3ccccc3Cl)CC2)cc1	-0.4	8.3	-41.8*	5.5	-12.0
CCc1ccc(NC(=S)NC2CCN(Cc3ccccc3)CC2)cc1	5.2	34.1*	-81.4*	-0.8	-12.9
CCCC(=O)Nc1ccc2c(c1)Cc1ccccc1-2	0.0	3.2	-38.2*	2.5	-1.4
Cc1nc2ccccn2c(=O)c1CCN1CCC(C(=O)c2ccc(F)cc2)CC1	-0.2	1.4	-34.1*	-2.9	-6.5
O=C(NCc1cccs1)C1CC(c2ccc(Cl)c(Cl)c2)=NO1 (stereo unspecified)	-0.5	3.2	27.0	-2.4	1.4
CC(=O)Nc1ccc(S(=O)(=O)NNC(=O)COc2ccc(C)cc2)cc1	0.3	0.3	-33.3*	0.0	-19.4
O=C(Nc1ccc(N2CCCC2)c(Cl)c1)c1ccc([N+](=O)[O-])o1	-0.6	1.0	9.9	12.8	5.6
Nc1nc(N(Cc2ccccc2)Cc2ccccc2)nc(C(F)(F)F)n1	2.4	9.2	-34.1*	3.0	-8.8
COc1ccc(/C=C(/NC(=O)/C=C/c2ccccc2)C(=O)O)cc1	0.2	-1.5	14.3	34.5*	6.2
CCC(=O)N1CCc2cc(CNS(=O)(=O)c3ccccc3F)ccc21	0.0	5.1	-9.9	-16.9	5.6
